Measurements: PubChem BioAssay (NCATS)
Results filed as inconclusive are left out. A call without a number means that no potency is given here. A number with no mark means an inactive call. The source made the active and inactive calls. The call rests on the fitted dose curve; in most records, active means well fitted cell-killing curve with a large enough effect; inconclusive means small, poorly fitted or top-dose-only effect, or effect the other way; inactive means no such curve, though single readings can be large or run the other way.

test: Viability qHTS for spleen associated tyrosine kinase inhibitor (SYKi) naive MV4-11 cells (AID 1963823); details: MV4-11 AML viability, CellTiter-Glo luminescence, 72 h; series mostly up to 45 µM; further: nearly all actives have a fitted effect of over 40% in size
Procedure, shortened: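 CellTiter-Glo luminescence, 10 min room-temperature incubation, gave viability. Cells: naive MV4-11 (500/well), treated 72 hr at 37 C, 5% CO2.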
Potency means the concentration at half of the fitted maximal effect.

SMILES	Potency	viability (% of control)
C=C1C(=O)OC2C3=C(C)C(=O)CC3C(C)CC(O)C12 (stereo not given)	13 µM (active)	–
COc1ccc(/C=C/C(=O)O[C@@H]2[C@@H](O)[C@H](C)O[C@@H](OC3C4C=COC(O[C@@H]5O[C@H](CO)[C@@H](O)[C@H](O)[C@H]5O)C4C4(CO)OC34)[C@@H]2O)cc1OC (stereo not given in full)	inactive	–
C=C[C@H]1[C@H](O[C@@H]2O[C@H](CO)[C@@H](O)[C@H](O)[C@H]2O)OC=C2C(=O)OCC[C@]21O	inactive	–
C=C1/C(=C/C=C2\CCC[C@]3(C)[C@@H]([C@H](C)/C=C/[C@H](O)C4CC4)CC[C@@H]23)C[C@@H](O)C[C@@H]1O	0.0326 µM (active)	–
CN(Cc1cccs1)c1ncnc2ccc(-c3ccc4c(c3)OCO4)cc12	11.6 µM (active)	–
Cc1sc2c(c1C)C(c1ccc(Cl)cc1)=N[C@H](CC(=O)NCCCCNC(=O)COc1cccc3c1C(=O)N([C@H]1CCC(=O)NC1=O)C3=O)c1nnc(C)n1-2	0.0461 µM (active)	–
COc1cc(/C=C2\CCCN([C@@H](C)c3ccc(F)cc3)C2=O)ccc1-n1cnc(C)c1	9.2 µM (active)	–
COc1c(C)c(C(=O)c2ccc(N)c(C(=O)O)c2)n2ccccc12	inactive	–
Cc1cc(-c2cnc(N)c3c(-c4ccc5scnc5c4)csc23)n(C)n1	1.3 µM (active)	–
Cc1ccc(Cc2c(C)nc3nc(SCC(=O)NCCN4CCNCC4)nn3c2C)cc1	inactive	–
CCOCCn1nc(CC)c2nc(N3CCC(C(=O)O)CC3)nc(Nc3cc(C)ccn3)c21	inactive	–
COc1cc(O)cc(C)c1C(=O)O[C@H]1[C@@H](OC(C)=O)[C@H](n2ccc(=O)[nH]c2=O)O[C@@H]1CO	inactive	–
Cc1nc2c(O)cccc2c(=O)[nH]1	inactive	–
CCCCCCCCCCCCC/C=C/[C@@H](O)[C@H](CO)N(C)C	–	70.8% [at 4.97 µM]
CC1(C)CC[C@]2(C(=O)O)CC[C@]3(C)C(=CCC4[C@@]5(C)C[C@H](O)[C@H](O[C@@H]6O[C@H](CO)[C@@H](O)[C@H](O)[C@H]6O)[C@@](C)(CO)C5[C@H](O)C[C@]43C)[C@@H]2C1 (stereo not given in full)	inactive	–
CC(=C\C(C)O)/C=C(\C)C(=O)CC1CC(CC(N)=O)CC(=O)O1 (stereo not given)	inactive	–
CC/C=C\CC1C(CC(=O)O)CCC1OC1OC(CO)C(O)C(O)C1O (stereo not given)	inactive	–
COC1=CC(=O)C[C@@H](C)[C@@]12Oc1c(Cl)c(OC)cc(OC)c1C2=O	inactive	–
CC1CC(=O)[C@]2(O)C(C(=O)OCCc3ccc(O)c(O)c3)=CO[C@@H](O[C@@H]3O[C@H](CO)[C@@H](O)[C@H](O)[C@H]3O)[C@H]12 (stereo not given in full)	inactive	–
CN1CC[C@@H](c2c(O)cc(O)c3c(=O)cc(-c4ccc(C(F)(F)F)cc4Cl)oc23)[C@@H]1CO	16.4 µM (active)	–

SMILES	Potency	viability (% of control)
C=C1C(=O)O[C@@H]2/C=C(\C)CC/C=C(\C)CC[C@@H]12	7.31 µM (active)	–
O=C(CCCCCCC(=O)Nc1ccc(C2OC(CSc3nc(-c4ccccc4)c(-c4ccccc4)o3)CC(c3ccc(CO)cc3)O2)cc1)NO (stereo not given)	7.31 µM (active)	–
COc1cc(NC(=O)Nc2cccc(CNC(=O)O[C@H]3CCOC3)c2)ccc1-c1cnco1	1.3 µM (active)	–
CC(C)=CC/C=C(/C)[C@H]1CC[C@]2(C)[C@@H]1[C@H](O)CC1[C@@]3(C)CC[C@H](O)C(C)(C)[C@@H]3[C@@H](O[C@@H]3O[C@H](CO)[C@@H](O)[C@H](O)[C@H]3O[C@@H]3O[C@@H](C)[C@H](O)[C@@H](O)[C@H]3O)C[C@]12C (stereo not given in full)	inactive	–
N#Cc1ccc(Nc2nc(-c3ccc(O)cc3O)cs2)cc1C(F)(F)F	5.17 µM (active)	–
CC1OC(O[C@H]2CC[C@@]3(C)C(CC[C@]4(C)C3CC=C3C5CC(C)(C)CC[C@]5(C(=O)OC5OC(CO)C(OC6OCC(OC7OCC(O)C(O)C7O)C(O)C6O)C(O)C5O)CC[C@]34C)C2(C)C)C(O)C(O)C1OC1OC(CO)C(O)C(OC2OC(CO)C(O)C(O)C2O)C1O (stereo not given in full)	–	54.2% [at 9.25 µM]
Cc1cc(CN)cc(C)c1NC(=O)c1ccc(-c2cc(Cl)ccc2Cl)o1	6.51 µM (active)	–
C=C(C(=O)O[C@H]1C/C(C)=C/CC/C(CO)=C/[C@H]2OC(=O)C(=C)[C@H]12)C(O)CO (stereo not given in full)	2.02 µM (active)	–
CN(CCO)C1CCN(c2ccc(Nc3ncc4c5ccnc(F)c5n(C5CCCC5)c4n3)nc2)CC1	0.0355 µM (active)	–
COC(=N)c1nc2ccc3ncnc(Nc4ccc(F)cc4Br)c3c2s1	1.46 µM (active)	–
CC1OC(=O)C[C@@H]2C(C(=O)O)=CO[C@@H](O[C@H]3O[C@H](CO)[C@@H](O)[C@H](O)[C@H]3O)[C@H]12 (stereo not given in full)	inactive	–
CCOc1cc(CNC2CCCC2)cc(Cl)c1OCc1ccc(Cl)cc1	4.61 µM (active)	–
COC(=O)[C@@H]1C2CC3c4[nH]c5ccccc5c4CCN3CC2CC[C@@H]1O (stereo not given in full)	inactive	–
COC(=O)C1=COC(OC2OC(CO)C(O)C(O)C2O)C2C(C)C(OC(=O)/C=C/c3ccc(O)cc3)C(O)C12 (stereo not given)	inactive	–
C[C@]12CC[C@@H]3c4ccc(O)cc4CC[C@H]3[C@@H]1C[C@@H](O[C@@H]1O[C@H](C(=O)O)[C@@H](O)[C@H](O)[C@H]1O)[C@@H]2O	inactive	–
COC(O)(CC(C)C)C1Oc2cc(C)[nH]c(=O)c2O1 (stereo not given)	inactive	–
CC1(O)CCC2C(C3C1CCC3(C)O)C2(C)C (stereo not given)	inactive	–
CC(C)CC(=O)c1c(O)cc2c(c1O)C(CC(C)C)C1=C(O2)C(C)(C)C(=O)C(C)(C)C1=O (stereo not given)	8.93 µM (active)	–
COc1cc(/C=C/C(=O)O)ccc1O[C@@H]1O[C@H](CO)[C@@H](O)[C@H](O)[C@H]1O[C@@H]1OC[C@](O)(CO)[C@H]1O	inactive	–
C[C@]1(O)CC[C@@H]2C(C(=O)O)=CO[C@@H](O[C@@H]3O[C@H](COC(=O)/C=C/c4ccc(O)c(O)c4)[C@@H](O)[C@H](O)[C@H]3O)[C@@H]21	inactive	–
